Columns and labels:
[1] = target: T1, Aspartate--tRNA(Asp/Asn) ligase (Mycobacterium tuberculosis (strain ATCC 25618 / H37Rv)) (UniProt P9WFW3); experiment: Assay for Asp RNA synthetase-1 from Mycobacterium tuberculosis; format: functional; design: scale not given: direction of the effect not stated beside the values; conditions: 30 µM; further: in the data most compounds retested in dose-response had high values
T1 sequence (whole entry): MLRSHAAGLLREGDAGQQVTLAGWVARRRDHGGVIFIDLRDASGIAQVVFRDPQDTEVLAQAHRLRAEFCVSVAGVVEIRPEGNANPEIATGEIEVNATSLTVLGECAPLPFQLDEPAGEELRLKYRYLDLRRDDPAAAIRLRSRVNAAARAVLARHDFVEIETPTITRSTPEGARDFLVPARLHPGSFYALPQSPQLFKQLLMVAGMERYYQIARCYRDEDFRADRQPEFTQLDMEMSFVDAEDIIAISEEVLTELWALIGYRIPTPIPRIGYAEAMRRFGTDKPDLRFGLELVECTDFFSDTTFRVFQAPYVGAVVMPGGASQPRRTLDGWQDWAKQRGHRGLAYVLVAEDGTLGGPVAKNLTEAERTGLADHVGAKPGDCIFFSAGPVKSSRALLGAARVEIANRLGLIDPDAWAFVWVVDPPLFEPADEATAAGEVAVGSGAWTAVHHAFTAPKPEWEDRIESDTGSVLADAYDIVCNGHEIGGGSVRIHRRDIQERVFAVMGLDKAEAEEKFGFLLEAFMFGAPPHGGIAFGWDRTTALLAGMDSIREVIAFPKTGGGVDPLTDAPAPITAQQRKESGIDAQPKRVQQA

[2] = target: Shiga toxin 2 (Escherichia coli O157:H7) (UniProt P09385+P09386); experiment: E. coli 0.157:H7 Shiga Toxin SOP - stx2 screening assay; format: functional; design: scale not given: direction of the effect not stated beside the values; conditions: 30 µM

Structure (SMILES) | Percent Effect [1] | Percent Effect [2]
Cn1cc(CN2CCCN(C(=O)c3cc(Cl)cn3C)CC2)cn1 | -4.75% | 22.7%
CCc1nc(C2CCCN2C(=O)c2ccoc2C)no1 (centres undefined) | 1.77% | -24%
CCNC(=O)[C@@H]1C[C@H](NC(=O)Cc2ccsc2)CN1Cc1ccc(C)o1 | -0.518% | 18.7%
Cc1nccn1-c1cccc(C2CCCN(C3CCCCC3)C2)n1 (centres undefined) | -3.11% | -8.84%
CCNC(=O)C1CCN(Cc2csc(-c3ccc(C)o3)n2)CC1 | 6.68% | -30.3%
CC(C)(C)n1cc(C(=O)N2CCN(Cc3ccsc3)CC2)cn1 | -3.48% | 30.7%
Cc1nn(C)c(N2CCOCC2)c1CNC(C)c1ccco1 (centres undefined) | -3.01% | 5.98%
CN(C)C(=O)CNC(=O)c1ccc(Cl)cc1F | -6.71% | -8.79%
O=C(NCCc1cccc(F)c1)NCC(O)c1cccc(F)c1 (centres undefined) | -1.7% | 32.2%
CCOc1ccc(Cl)c(C(=O)N2CCN(c3cnccn3)CC2)n1 | -1.79% | -46.8%
Cc1ccc(F)cc1NC(=O)NCC(C)N1CCOCC1 (centres undefined) | -1.14% | -35%
CNc1cc2c(nn1)CCN(C(=O)c1ccc(-n3nccc3C)cc1)C2 | -2.02% | 26.8%
Cc1nc(N2CCN(C)CC2)ncc1C(=O)N1CCC(O)(CO)CC1 | 3.4% | 5.75%
CC(C)NC(=O)COc1nc(C(C)C)no1 | -2.64% | -17.3%
Cc1ccc2c(c1)C1(CC2)CCN(c2nncs2)CC1 | 1.71% | 6.27%
Cc1ccc(C(=O)NC2CCN(C(=O)Nc3ccccn3)CC2)o1 | 5.16% | 25.6%
COc1c(CNC2CCCOc3ccccc32)c(C)nn1C (centres undefined) | -2.86% | -2.26%
O=C(NCCOc1ccc(F)c(F)c1)NCc1ccncc1 | -0.948% | -4.38%
Cn1cccc1C(=O)NCc1cnc2n1CCN(C(=O)N1CCCC1)C2 | -0.495% | -94.8%
CCC(=O)N1CCN(C(=O)CCn2cccn2)CC1 | -2.56% | -8.34%
CCn1ccnc1CN1CCN(CCC(=O)NC(C)(C)C)CC1C (centres undefined) | -4.35% | 15.4%
Cc1c[nH]nc1C1CCCCN1C(=O)Cn1cc(Cl)cn1 (centres undefined) | 4.25% | 10.4%
CCOC(=O)c1c(NC(=O)CN2CCN(C(C)=O)CC2)sc2c1CCC2 | -3.95% | 16.4%
O=C(NCc1ccccc1CN1CCC(O)CC1)Nc1ccncc1 | -0.167% | -42%

Structure (SMILES) | Percent Effect [1] | Percent Effect [2]
CCCn1[nH]cc/c1=N\C(=O)CN1CCOC(Cn2cc(C)cn2)C1 (centres undefined) | -3.84% | 8.34%
CN(C)CC(=O)N1CCC2(CC1)COC(COc1ccccn1)C2 (centres undefined) | 2.27% | -20.6%
COc1cccc(CCC(=O)N2CCCCC2Cn2cccn2)c1 (centres undefined) | 1.44% | 22.5%
CCC(=O)N1CCCC1c1nccnc1Nc1ncccn1 (centres undefined) | 1.12% | 2.75%
Cc1cc(S(=O)(=O)N2CCc3ccc(F)cc32)cc(C(=O)O)c1C | 2.1% | -5.86%
CCc1noc(C(C)N2CCC(N3CCCC3)CC2)n1 (centres undefined) | -8.83% | -5.16%
Cc1ccccc1[C@@H]1CN(C(=O)c2ccc3[nH]nnc3c2)C[C@H]1C(=O)O | 2.17% | -15.8%
Cc1[nH]ccc1C(=O)N1CCC(c2nnc(Cn3ccnc3)n2C)CC1 | -1.28% | -20.6%
CCn1cc(NC(=O)NCC(c2cccc(F)c2)N(C)C)cn1 (centres undefined) | -4.28% | 21.4%
COc1ccc(CS(=O)(=O)CC(=O)NCc2ccccc2F)cc1F | 5.03% | -1.34%
CCOc1ccc(-n2nnc(C(=O)O)c2-c2ccccn2)cc1 | 12% | -8.4%
Cc1nn(C)c(C)c1C1CCCN1C(=O)CCCn1cccn1 (centres undefined) | -2.95% | 10.6%
CC(C)(C)C(=O)NS(=O)(=O)c1ccc(C#N)cc1C(F)(F)F | 0.681% | 21.9%
Cc1ccc(C)c(NC(=O)N(C)Cc2cnn(C)c2)c1 | -1.13% | 19.8%
N#Cc1cc(NC(=O)c2ccccc2)ccc1N1CCC(O)CC1 | -1.51% | -18.7%
NC(=O)C1CCN(Cn2nc(-c3ccccc3)oc2=O)CC1 | 9.54% | -53.5%
CC(C)(C)C(=O)NCCC(=O)NC(C)(C)c1ccc2c(c1)OCCO2 | 1.41% | -2.07%
O=C(C1CCN(c2snc3ccccc23)CC1)N1CCCCCC1 | 3.13% | -32.4%
Cc1noc(Cl)c1CCC(=O)N1CCc2sccc2C1 | -1.63% | 18.9%
CCN1C(=O)CCCC12CCCN(C(=O)c1cnccn1)C2 (centres undefined) | 0.865% | -10.9%
O=C(c1cnccn1)N1CCOCC2(CCN(C3CCOCC3)C2)C1 (centres undefined) | 3.28% | -36.9%
O=C(NCC1CCN(C(=O)c2ccoc2)CC1)c1ccccc1Br | -6.27% | 3.64%
CCn1cc(Br)c(C(=O)NCc2cnn(C)c2)n1 | -2.73% | -41.5%

From ChEMBL document CHEMBL3988442, “University of Dundee, Small-Polar-MMV Screening Library” (2021)
